Wnt bcat act – activators of Wnt/beta-catenin signaling. activation, % at 9.35 µM. Wnt/beta-catenin reporter cell assay, activator, plate reader. 1.2% of 300,000 active; in the data active = activation above about 30%, passing the limit was not always enough; inconclusive = no clear call, values can overlap the other calls;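 also: 0% = neutral control wells and 100% = positive control wells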
rRNA inh HTS – inhibits bacterial ribosomal RNA function over humanized ribosomes; AID 720706; 1.6% of 350,000 active; E. coli WT GFP vs humanized-ribosome RFP mutants, fluorescence, 24 h; stronger effect = lower value; DMSO median 0, no signal -100; GFP signal change (wild-type ribosome), % (no concentration beside the values);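 active = significant combined selectivity score with lowered wild-type GFP, culture density cut under 30%, mutant RFP and density less affected; inactive = any of these conditions unmet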
esBAF inh – inhibitors of esBAF chromatin remodeling in mouse ES cells; Bmi1-luciferase knock-in reporter, 24 h; 100% = twice the neutral-well signal; reporter increase, % at 12.5 µM; 2% of 350,000 active; in the data active = activation above about 40%; inconclusive = no clear call, values can overlap the other calls;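 also: 0% = median of the plate's neutral control wells and 100% = double that signal; a rise in the Bmi1 reporter signal indicates esBAF inhibition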
MITF act – MITF TRPM1 promoter activation in melanoma cells. SK-MEL-5 TRPM1-promoter luciferase, 24 h; % of positive control, neutral wells = 0. activation, % at 12.5 µM. 0.75% of 300,000 active. AID 588334;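 active = mean activation of at least 80% with every replicate also reaching 80%; inconclusive = mean reaches 80% but some replicate falls short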;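 also: 0% = neutral control wells and 100% = parthenolide positive control wells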
MLL AF4-AF9 inh – blocks AF4 peptide binding to human AF9; P42568; AlphaScreen, biotin-AF4 peptide binding to FLAG-AF9; inhibition, % at 10 µM; 0.47% of 350,000 active; AID 651704;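 active = every replicate reaching a set inhibition limit, whatever the replicate mean, cut at about 25% in these data; inconclusive = mean inhibition reaches that limit but some replicates miss it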;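 also: 0% = plate neutral control median and 100% = total signal loss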
Target sequence (P42568 whole entry, looked up): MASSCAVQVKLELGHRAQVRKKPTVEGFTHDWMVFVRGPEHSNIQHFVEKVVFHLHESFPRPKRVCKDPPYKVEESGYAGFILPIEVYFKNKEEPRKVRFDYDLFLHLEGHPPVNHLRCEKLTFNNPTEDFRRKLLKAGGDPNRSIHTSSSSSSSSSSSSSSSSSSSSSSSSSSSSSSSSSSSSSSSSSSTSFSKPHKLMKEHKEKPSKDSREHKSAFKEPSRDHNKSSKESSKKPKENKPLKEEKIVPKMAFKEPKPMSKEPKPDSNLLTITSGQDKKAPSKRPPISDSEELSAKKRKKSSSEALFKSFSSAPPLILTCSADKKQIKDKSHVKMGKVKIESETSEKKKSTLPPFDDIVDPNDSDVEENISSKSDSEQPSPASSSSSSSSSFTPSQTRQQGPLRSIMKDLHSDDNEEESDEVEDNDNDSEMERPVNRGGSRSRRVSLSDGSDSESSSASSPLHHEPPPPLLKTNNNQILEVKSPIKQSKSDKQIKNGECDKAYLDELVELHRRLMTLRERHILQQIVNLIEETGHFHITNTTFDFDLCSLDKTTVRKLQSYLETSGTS
* marks the source's active call; other numbers are inactive results; ? = inconclusive; / = no result shown. Only some compounds are listed: those with a hit (about 3.7% of all), similar ones and a draw of the others.

SMILES	Wnt bcat act	rRNA inh HTS	esBAF inh	MITF act	MLL AF4-AF9 inh
CCOc1cccc(C(=O)NC(=S)Nc2cccnc2)c1	/	/	/	6.0	/
COC(=O)C(Cc1ccc(O)cc1)NC(=O)c1ccc2c(c1)OCCO2 (configuration not stated)	9.8	0.4	55.0*	18.6	-29.2
O=C(Nc1cccc(F)c1)C1CCCCC1	-2.0	4.3	3.1	17.1	-1.8
CN1CCC(=O)N([C@H](CN=[N+]=[N-])c2ccccc2)CC1	2.5	10.2	4.5	-11.2	1.5
CCC(=O)N1CC2(CN(Cc3ccc(F)cc3)C2)c2c(n(C)c3cc(OC)ccc23)[C@H]1CO	/	-8.4	/	/	5.1
O=C(Nc1ccc(F)cc1)N1C[C@H]2[C@@H](c3ccccc31)[C@H](CO)N2C(=O)c1ccc(F)cc1	/	-1.0	2.9	/	/
CCOC(=O)c1sc(=NC(=O)COc2ccccc2)n(C)c1C	13.6	14.3	19.2	24.0	0.5
Cn1cc(-c2nnc(-c3ccccc3)o2)c2ccccc21	42.0*	/	-14.6	17.1	/
CCOc1ccccc1C(=O)NCC(=O)OCc1csc(CC(=O)Nc2ccc(C)cc2)n1	5.4	/	56.1*	24.9	-0.4
CCCc1ccc(OCc2ccc(C(=O)N3CCN(c4ccccn4)CC3)o2)c(OC)c1	/	-19.6	45.3*	16.4	/
c1ccc(OCCSc2nc3ccccc3[nH]2)cc1	/	/	/	87.6*	/
Cc1ccccc1Nc1c(-c2ccc(N3CCOCC3)cc2)nc2cnccn12	33.1*	-9.8	55.8*	35.8	4.8
CO[C@H]1CN(C)C(=O)c2cc(NC(=O)C3CCC3)ccc2OC[C@H](C)N(Cc2ccc(F)cc2)C[C@@H]1C	/	1.7	17.3	/	1.0
COc1cccc(-c2ccc([C@@H]3[C@H](CO)N4CCCCN(Cc5cncnc5)C[C@@H]34)cc2)c1	/	-0.5	1.0	/	-2.7
O=C(CNC(=O)OCc1ccccc1)NCC(=O)NC(Cc1c[nH]c2ccccc12)C(=O)O (configuration not stated)	-1.4	7.3	-0.9	/	4.6
O=C(NCC1CCCO1)Nc1ccc(Cl)cc1 (configuration not stated)	-0.6	/	45.4*	42.6	/
COc1ccccc1-c1ccc([C@H]2[C@@H](CO)N(C(=O)C3CCCCC3)[C@H]2C#N)cc1	/	-31.8	-0.8	/	-0.7
CN(C)CCCNc1cc(C(C)(C)C)nc2c(-c3ccccc3)cnn12	43.4*	-50.6	/	/	?
COc1ccc(CNC(=O)c2csc3c2CCCC3)cc1	-2.4	-20.5	4.7	5.5	-0.4
COc1ccc(OC(=O)c2cc3ccccc3o2)cc1	/	/	-5.4	1.6	/
COc1ccccc1N1CCN(Cc2nc(-c3ccc(F)cc3)oc2C)CC1	0.8	-5.3	/	-13.3	6.0
Cc1n[nH]c(=O)c2c(NC(=O)COC(=O)c3cccc(OC(F)F)c3)oc(C)c12	-1.8	5.0	-9.0	-6.8	-1.7
O=C(Nc1ccc(F)cc1)c1c(Cl)nc2ccccn12	5.4	-9.0	50.3*	27.6	?
O=C(NCC1CCCO1)Nc1cc(Cl)cc(Cl)c1 (configuration not stated)	2.3	-35.0	/	32.7	-2.9
O=C(NNC(=S)Nc1ccccc1Cl)c1ccccc1Br	25.9	-48.0	65.8*	59.5	-0.1
SMILES	Wnt bcat act	rRNA inh HTS	esBAF inh	MITF act	MLL AF4-AF9 inh
O=C(CCCN1C(=O)/C(=C/c2ccc3c(c2)OCO3)SC1=S)Nc1ccc(C(=O)O)cc1	4.5	/	-57.6	-22.0	4.0
Nc1ccc(-n2nc3ccccc3n2)cc1	-0.6	-7.0	/	/	-10.0
CCCC(=O)Nc1sc(Cc2ccccc2)c(C)c1C(N)=O	-1.0	-23.6*	5.1	-4.4	0.3
c1ccc(C[C@H]2CN=C(Nc3ccccc3)N2CC2CCCCCC2)cc1	-1.6	-20.4	-0.7	3.8	/
N#Cc1c(NC(=O)c2cccc(S(=O)(=O)Nc3ccc(C(=O)O)cc3)c2)sc2c1CCCC2	0.0	-24.2*	0.3	-14.4	-4.3
COC(=O)Cn1ncc2c(C)n(Cc3ccccc3)c(C)c2c1=O	11.1	-1.3	52.2*	37.8	-5.0
O=C(CSc1nnc(-c2cccnc2)o1)Nc1cccc(F)c1	-3.6	4.2	61.3*	72.1	0.2
Cc1ccc(C2=NN(C(=O)c3ccccc3F)C(c3ccccc3F)C2)cc1 (configuration not stated)	-0.9	10.7	2.6	-4.5	2.1
COc1ccc(-c2nnc(-c3ccc(N)cc3)o2)cc1	53.0*	/	24.3	/	/
Cc1ccnc(NC(=O)c2ccc(Cl)s2)c1	/	/	60.7*	87.1*	/
CCS(=O)(=O)N1Cc2ccccc2CC1C(=O)Nc1ccc(NC(C)=O)cc1 (configuration not stated)	-4.1	/	/	-23.3	/
CC(C)(C)c1cc(C(=S)N2CCCC2)cc(C(C)(C)C)c1O	0.4	-25.4	6.2	/	2.4
COc1cccc(NC(=O)Nc2cc(C)on2)c1	2.9	-0.6	16.2	15.1	0.7
CN1c2ccc(-c3cccc(C#N)c3)cc2[C@H]2[C@H](CCN2C(=O)C2CC2)[C@H]1CO	/	-2.9	/	/	9.1
CC(C)Nc1nnc(SCC(=O)Nc2ccc3c(c2)C(=O)c2ccccc2C3=O)s1	10.8	/	14.4	52.8	/
O=C(CNC(=O)c1ccco1)OCc1ccc(C(=O)c2ccccc2)cc1	-1.9	-33.1*	/	4.5	0.7
COc1ccc(-c2cc3ccc(OCC(C)=O)cc3oc2=O)cc1OC	22.6	3.8	46.7*	91.8*	-1.6
CC(C)(C)NC(=S)N/N=C/c1cc(Br)c(O)c(Br)c1	12.7	-39.5*	/	/	6.2
COc1cc2c(cc1N/C=C(\C#N)c1nc(-c3ccc(F)cc3)cs1)oc1ccccc12	-3.4	14.9	-9.0	1.8	10.5
O=C(Nc1nnc(-c2ccccc2)s1)c1ccc(F)cc1	12.4	18.0	46.6*	83.7*	-2.7
O=C(NCc1ccccc1Cl)c1ccc(S(=O)(=O)NCc2ccco2)cc1	2.8	-4.2	0.1	0.6	3.5
C=CCSc1nnc2c(n1)OC(c1cccnc1)Nc1ccccc1-2 (configuration not stated)	53.6*	/	/	13.3	/
CC(=O)NCCOc1cccc2ccccc12	/	/	1.3	-10.8	/
Cc1ccc2c(c1)c(CC(=O)Nc1ccc(C)c(F)c1)c(C(=O)O)n2C	-4.2	-24.4*	-1.2	-5.6	0.2
N#Cc1ccc(C(=O)NN2C(=O)NC3(CCCCC3)C2=O)cc1	-1.5	-1.9	3.4	3.4	3.7
SMILES	Wnt bcat act	rRNA inh HTS	esBAF inh	MITF act	MLL AF4-AF9 inh
O=C(Nc1ccc2nccnc2c1)Nc1ccccc1Cl	8.9	4.9	20.3	53.1	-2.1
CCN1CCN(C(=O)c2ccc(-c3nc4ccccc4s3)s2)CC1	49.2*	-21.7	35.8	30.7	5.1
Cc1ccc(O)c(-c2cc3ccccc3[nH]2)c1	36.7*	/	29.8	20.0	/
CC(=O)c1ccc(NC(=S)N2CCC(Cc3ccccc3)CC2)cc1	40.5*	-23.1	/	8.5	2.3
C[C@@H]1CN([C@H](C)CO)C(=O)c2cc(NS(=O)(=O)c3cccs3)ccc2O[C@H]1CN(C)S(=O)(=O)c1ccccc1	/	-2.7	-1.8	/	-3.1
COc1ccc2c(c1)oc1c(SCc3nc4ccccc4[nH]3)nc(C)nc12	13.2	-13.2	68.2*	49.0	-0.4
Cc1ccc(C)c(C(=O)NCc2ccncc2)c1	-1.8	/	-3.3	0.8	/
CCn1c(SCC(=O)N2c3ccccc3Sc3ccccc32)nnc1-c1ccco1	/	-39.8	1.7	-10.4	/

From PubChem BioAssay
